# Experimental data published in PubChem BioAssay (NCATS).
# “And” between values parts separate entries of the source, which are not always exact repeats. Equal values may be shown once. Inconclusive results are not listed. Where a call stands in place of a potency, no number is given. The source made the active and inactive calls. The call rests on the fitted dose curve; in most records, active means well fitted curve in the direction sought with a large enough effect; inconclusive means small, poorly fitted or top-dose-only effect, or another doubt; inactive means no such curve, though single readings can be large; an effect the other way counts as inactive or inconclusive.
# Key:
# [1] = Identifying Small Molecule Inhibitors of Pancreatic Cancer Stem Cells (SN12C, Adherent) (AID 1259358); conditions: viability/growth inhibition; series mostly up to 46.1 µM;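 further: cell survival measured after 48 h of compound exposure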; further: potency means the concentration at half of the fitted maximal effect
# How it was run: (§1)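 Viability is scored by CellTiter-Glo luminescence 48 h after dosing, expressed as percent activity against vehicle and no-cell references. Spheroid formats rely on cells cultured 14 days in stem cell media beforehand.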
# [2] = Identifying Small Molecule Inhibitors of Pancreatic Cancer Stem Cells (SN12C, Spheroid) (AID 1259360); conditions: Potency: SN12C spheroid viability; series mostly up to 46.1 µM; further: potency means the concentration at half of the fitted maximal effect
# How it was run: (§2)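 Luminescent ATP readout (CellTiter-Glo) quantifies surviving cells after a 48 h drug incubation. Normalization uses DMSO wells as no inhibition and media-only wells as full inhibition; bortezomib served as positive control.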
# [3] = Identifying Small Molecule Inhibitors of Pancreatic Cancer Stem Cells (A278, Adherent) (AID 1259361); conditions: series mostly up to 46.1 µM;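 further: viability read after 48 h compound exposure; nearly all actives have a fitted effect of over 35% in size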
# How it was run: as §1
# [4] = P-glycoprotein substrates identified in KB-3-1 adenocarcinoma cell line, qHTS therapeutic library screen (AID 1346986); conditions: KB-3-1 parental cells viability, CellTiter-Glo, 72 h; series mostly up to 44.5 µM; further: nearly all actives have a fitted effect of over 60% in size;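 further: potency means the concentration at half of the fitted maximal effect; potency is for cytotoxicity meaning loss of cell viability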
# How it was run: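 72 h cell-killing screen, 500 cells/well, CellTiter-Glo luminescence. Paired lines KB-3-1/KB-8-5-11; P-gp dependence checked by tariquidar co-treatment and HEK-293 MDR-19 versus empty-vector cells.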
# [5] = P-glycoprotein substrates identified in KB-8-5-11 adenocarcinoma cell line, qHTS therapeutic library screen (AID 1346987); conditions: KB-8-5-11 (P-gp overexpressing) viability, CellTiter-Glo, 72 h; series mostly up to 44.5 µM; further: nearly all actives have a fitted effect of over 65% in size; further: potency means the concentration at half of the fitted maximal effect
# How it was run: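 Compounds are pinned in dose-response onto KB-8-5-11 cells (500 cells/well, colchicine-free medium) and left 72 h at 37 degree C. CellTiter-Glo luminescence then yields AC50 values.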
# [6] = Identifying Small Molecule Inhibitors of Pancreatic Cancer Stem Cells (Panc1, Spheroid) (AID 1259359); conditions: Panc1 spheroid cancer stem cell viability; series mostly up to 46.1 µM;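 further: compound exposure lasted 48 h before reading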; further: potency means the concentration at half of the fitted maximal effect
# How it was run: as §1
# [7] = Identifying Small Molecule Inhibitors of Pancreatic Cancer Stem Cells (A2780, Spheroid) (AID 1259357); conditions: Potency: A2780 spheroid viability; series mostly up to 46.1 µM; further: potency means the concentration at half of the fitted maximal effect;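 further: spheroids pre-formed over 14 days in stem cell medium on hydrogel; compound exposure lasted 48 h before the ATP luminescence read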
# How it was run: as §2
smiles,measurement,setting,value
CC(C)(Sc1ccc(CCN(CCCCC2CCCCC2)C(=O)NC2CCCCC2)cc1)C(=O)O,Potency,[1],inactive
same,Potency,[2],inactive
same,IC50 (viability decrease),[3],inactive
same,Potency,[4],inactive
same,Potency,[5],inactive
C[C@H](NC(=O)Cc1cc(F)cc(F)c1)C(=O)N[C@@H]1C(=O)N(C)c2ccccc2-c2ccccc21,Potency,[1],inactive
same,Potency,[2],inactive
same,IC50 (viability decrease),[3],inactive
same,Potency,[4],inactive
same,Potency,[5],inactive
COc1ccc(-c2ccc3c(N4CCOCC4)nc(N4C[C@@H](C)O[C@@H](C)C4)nc3n2)cc1CO,Potency,[1],0.235 µM (active)
same,Potency,[6],1.05 µM (active)
same,Potency,[2],0.372 µM (active)
same,Potency,[5],296 nM (active)
CN(C)C(=O)c1ccc(S(=O)(=O)c2ccc(NC(=O)[C@@](C)(O)C(F)(F)F)c(Cl)c2)cc1,Potency,[1],inactive
Cc1ccccc1C(C(=O)NC1CCCC1)N(C(=O)Cn1cnc2ccccc21)c1cccc(F)c1 (stereo not drawn),Potency,[1],inactive
CNC(=O)c1ccc(N2C(=S)N(c3ccc(C#N)c(C(F)(F)F)c3)C(=O)C2(C)C)cc1F,Potency,[7],0.166 µM (active)
same,Potency,[1],inactive
same,IC50 (viability decrease),[3],23.5 µM (active)
same,Potency,[5],inactive
O=c1ncn2nc(Sc3ccc(F)cc3F)ccc2c1-c1c(Cl)cccc1Cl,Potency,[7],14.8 µM (active)
same,Potency,[1],inactive
same,Potency,[5],inactive
CC(C)(C)OC(=O)CN(Cc1ccc(Cl)cc1)Cc1ccc([N+](=O)[O-])s1,Potency,[1],4.69 µM (active)
same,Potency,[6],7.43 µM (active)
same,Potency,[2],inactive
OC[C@H](Cc1ccccc1)Nc1nc(Oc2ccc3c(c2)CCC3)nc2c1ncn2Cc1ccc(-c2ccccc2)cc1,Potency,[1],inactive
O=C(C1CC1)N1CC[C@@H](Cn2c(-c3ccc(-c4ccc5occc5c4)cc3)nc3cnccc32)C1,Potency,[7],0.469 µM (active)
same,Potency,[1],inactive
same,Potency,[5],inactive
CCOc1ccc(Cc2cc([C@@H]3O[C@H](CO)[C@@H](O)[C@H](O)[C@@H]3O)ccc2Cl)cc1,Potency,[7],inactive
same,Potency,[2],inactive
same,Potency,[5],inactive
CCc1cc(Nc2nccc(-c3c(-c4ccc(OC)c(C(=O)Nc5c(F)cccc5F)c4)nc4ccccn34)n2)c(OC)cc1N1CCC(N2CCN(S(C)(=O)=O)CC2)CC1,Potency,[1],inactive
same,Potency,[2],inactive
same,IC50 (viability decrease),[3],inactive
same,Potency,[5],inactive
CCC(=O)N[C@H]1CC[C@H](C(=O)N(C)c2ccc(-c3nc4ccccc4o3)cc2)C1,Potency,[7],14.8 µM (active)
same,Potency,[6],3.72 µM (active)
same,Potency,[2],18.7 µM (active)
CC1(C)SCCN(S(=O)(=O)c2ccc(OCC#CCO)cc2)[C@@H]1C(=O)NO,Potency,[1],inactive
same,Potency,[2],inactive
same,IC50 (viability decrease),[3],inactive
same,Potency,[4],inactive
same,Potency,[5],inactive
COc1ccccc1[C@H](c1cccc2ccccc12)[C@@](C)(C#N)C(=O)N1CCC(c2cccc(C(F)(F)F)c2)CC1,Potency,[1],inactive
same,Potency,[2],inactive
same,IC50 (viability decrease),[3],6.62 µM (active)
Cc1n[nH]c(C)c1Cc1sc2c(c1C(=O)N1C[C@H](O)CO1)c(=O)n(C)c(=O)n2CC(C)C,Potency,[7],inactive
same,Potency,[1],inactive
same,Potency,[4],inactive
same,Potency,[5],inactive
O=C1[C@H](Cc2ccc(O)cc2)N2C(=O)CCN(C(=O)NCc3ccccc3)[C@H]2CN1Cc1cccc2ccccc12,Potency,[1],16.6 µM (active)
same,Potency,[2],20.9 µM (active)
same,IC50 (viability decrease),[3],1.05 µM (active)
Cc1cc([C@@H](C)Nc2ccccc2C(=O)O)c2nc(N3CCOCC3)cc(=O)n2c1,Potency,[1],9.35 µM (active)
same,Potency,[2],14.8 µM (active)
Cc1cc(SCc2sc(-c3ccc(C(F)(F)F)cc3)nc2C)ccc1OCC(=O)O,Potency,[7],inactive
same,Potency,[1],inactive
same,Potency,[4],inactive
same,Potency,[5],inactive
CC(C)c1onc(-c2c(Cl)cccc2Cl)c1COc1ccc(/C=C/c2cccc(C(=O)O)c2)c(Cl)c1,Potency,[1],inactive
same,Potency,[6],18.7 µM (active)
CC1(C)Cc2c(-c3ccccc3)c(-c3ccc(Cl)cc3)c(CC(=O)O)n2C1,Potency,[1],inactive
same,Potency,[2],inactive
Cc1cc(Nc2nc(N[C@@H](C)c3ncc(F)cn3)ncc2Cl)n[nH]1,Potency,[1],inactive
same,Potency,[2],inactive
same,IC50 (viability decrease),[3],inactive
same,Potency,[5],16.6 µM (active) and 1.03 µM (active)
COCCNCCCn1c(C(=O)CF)c(-c2ccc(C)cc2)c2c(N)ncnc21,Potency,[7],inactive
same,Potency,[1],inactive
same,IC50 (viability decrease),[3],18.7 µM (active)
same,Potency,[5],inactive
Cc1ccc2c(c1)C(=O)[C@@]1(O)CCN(c3ccccc3)C1=N2,Potency,[1],inactive
same,Potency,[2],inactive
same,IC50 (viability decrease),[3],inactive
CN(C)c1ccc(Nc2nc(N)n(C(=O)c3c(F)cccc3F)n2)cc1,Potency,[7],18.7 µM (active)
same,IC50 (viability decrease),[3],16.6 µM (active)
Nc1cccc(S(=O)(=O)N2CCCN(S(=O)(=O)c3ccc4c(c3)OCCO4)CC2)c1,Potency,[1],inactive
same,Potency,[6],5.26 µM (active)
same,Potency,[2],inactive
same,IC50 (viability decrease),[3],inactive
Fc1ccc(Cl)cc1-c1nc(Nc2ccncc2)c2nccnc2n1,Potency,[1],inactive
same,Potency,[2],inactive
same,IC50 (viability decrease),[3],inactive
same,Potency,[4],inactive
same,Potency,[5],inactive
COc1ccc(COc2cc3oc(=O)c4cc(C(C)O)ccc4c3cc2OC)cc1 (stereo not drawn),Potency,[7],inactive
same,Potency,[1],inactive
same,Potency,[5],8.33 µM (active) and 3.66 µM (active)
COc1ccc(-c2ccc3c(N4CCOC[C@H]4C)nc(N4CCOC[C@H]4C)nc3n2)cc1CO,Potency,[7],0.0187 µM (active)
same,Potency,[1],0.0148 µM (active)
same,Potency,[5],13.2 nM (active)
O=c1[nH]c(-c2ccc(C(F)(F)F)cc2)nc2c1CSCC2,Potency,[1],inactive
same,Potency,[2],inactive
same,IC50 (viability decrease),[3],inactive
same,Potency,[4],inactive
same,Potency,[5],inactive
O=C(OCC#CCSc1nnc(-c2ccc3ccccc3c2)o1)c1cc2ccccc2s1,Potency,[1],inactive
same,Potency,[2],inactive
CCOC(=O)C1=C[C@@]2(CC)CCCN3CCc4c(n1c1ccccc41)[C@H]32,Potency,[1],inactive
same,Potency,[2],inactive
same,IC50 (viability decrease),[3],inactive
NC(=O)c1ccc(-c2nc(-c3ccc4c(c3)OCO4)c(-c3ccccn3)[nH]2)cc1,Potency,[1],inactive
same,Potency,[2],inactive
same,IC50 (viability decrease),[3],inactive
same,Potency,[4],inactive
same,Potency,[5],inactive
Cc1cc(C=c2sc3nc4ccccc4n3c2=O)c(C)n1-c1ccccc1,Potency,[1],inactive
same,Potency,[2],inactive
same,IC50 (viability decrease),[3],inactive
same,Potency,[5],inactive
CCn1c(-c2nonc2N)nc2c(C#CC(C)(C)O)ncc(OC[C@H]3CCCNC3)c21,Potency,[1],inactive
same,Potency,[6],inactive
same,Potency,[5],inactive
CC(C)OC(=O)C1=CN(C(=O)c2ccc(F)c(F)c2)CC(C)(C)c2c1[nH]c1ccccc21,Potency,[1],inactive
same,IC50 (viability decrease),[3],inactive
same,Potency,[5],inactive
COc1nc(-c2ccc3c(c2)OCO3)n(-c2ccc(NC(=O)CSc3ccccc3)cc2)n1,Potency,[1],inactive
same,Potency,[2],inactive
same,Potency,[5],inactive
Cc1c(CCOc2ccc(C(=O)O)cc2)c2cc(Cl)ccc2n1C(c1ccccc1)c1ccccc1,Potency,[1],inactive
same,IC50 (viability decrease),[3],inactive
same,Potency,[5],inactive
Cc1cc(-c2ccc(CC(=O)Nc3ccc(-c4cccnc4)cc3)cc2)ccn1,Potency,[1],inactive
same,IC50 (viability decrease),[3],18.7 µM (active)
CC[C@@H](C)[C@H](NC(=O)[C@H](CC1CCCCC1)NC(=O)c1ccno1)C(=O)N1CCC2(CCc3ccccc32)CC1,Potency,[1],inactive
same,Potency,[2],11.8 µM (active)
same,Potency,[5],inactive
COc1cccc2cc(-c3nc(C4CCC(C(=O)O)CC4)n4ncnc(N)c34)[nH]c12 (stereo not drawn),Potency,[1],0.833 µM (active)
same,Potency,[4],1.3 µM (active)
same,Potency,[5],296 nM (active) and 1.46 µM (active) and 1.3 µM (active)
CCN(CC)CCCC(C)Nc1nc(C)cc(Nc2ccc3nc(C)cc(N)c3c2)n1 (stereo not drawn),Potency,[1],inactive
same,IC50 (viability decrease),[3],inactive
same,Potency,[4],inactive
same,Potency,[5],inactive
O=C(NOC[C@H](O)CO)c1ccc(F)c(F)c1Nc1ccc(I)cc1F,Potency,[1],9.35 µM (active)
same,Potency,[2],0.0053 µM (active)
same,Potency,[5],inactive
CS(=O)(=O)c1cccc(CNc2nc(Nc3ccc4c(c3)CCC(=O)N4)ncc2C(F)(F)F)c1,Potency,[1],inactive
same,Potency,[2],inactive
same,IC50 (viability decrease),[3],3.72 µM (active)
same,Potency,[5],inactive
